Test results from PubChem BioAssay (Tox21).
“And” between values parts separate entries of the source, which are not always exact repeats. Identical values can stand only once. Inconclusive results are not listed. More than one record can exist for a structure, and the calls need not agree. The source made the active and inactive calls. Unless noted, calls come from the whole dose curve.

Assays:
[1] = Nuclear factor erythroid 2-related factor 2/antioxidant responsive element (Nrf2/ARE) small molecule agonists: luciferase reporter gene qHTS assay in human keratinocytes (AID 1919969); note: nearly all actives have a fitted effect of over 35% in size; note: potency is the fitted concentration of half-maximal effect
[2] = biological target: KiSS-1 receptor (Homo sapiens) (UniProt Q969F8); test: Human kisspeptin (KISS1R) small molecule agonists, calcium flux assay in KISS1R-HEK293 cells (AID 1920064; active = well fitted activation curve with a large enough effect in the repeat runs)
Chain of KiSS-1 receptor (Homo sapiens) (Q969F8 whole entry, looked up): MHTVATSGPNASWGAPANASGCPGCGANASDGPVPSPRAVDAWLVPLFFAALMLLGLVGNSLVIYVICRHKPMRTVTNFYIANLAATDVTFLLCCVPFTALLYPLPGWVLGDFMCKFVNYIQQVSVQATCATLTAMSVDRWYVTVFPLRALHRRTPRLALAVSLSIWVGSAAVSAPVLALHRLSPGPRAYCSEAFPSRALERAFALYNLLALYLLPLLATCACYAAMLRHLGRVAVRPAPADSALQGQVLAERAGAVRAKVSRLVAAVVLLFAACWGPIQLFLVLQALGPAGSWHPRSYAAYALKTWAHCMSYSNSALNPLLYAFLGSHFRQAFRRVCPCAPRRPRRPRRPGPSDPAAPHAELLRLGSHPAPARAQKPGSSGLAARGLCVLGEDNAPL
How it was run: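 HEK293 cells stably expressing human KISS1R were plated 18 h at 37 °C, loaded with calcium dye for 1 h at 37 °C, then given compound by pin tool. Fluorescence (Ex/Em 480/540) was read kinetically for 3 min.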

[3] = G protein-coupled receptor (GPCR) small molecule agonists, calcium flux assay: HEK293 wild type cell line counter screen (AID 1920065)
How it was run: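 Cells were plated and cultured 18 h at 37 C/5% CO2, then loaded with calcium dye for 1 h at 37 C. Compounds in DMSO were pin-transferred in agonist mode, and fluorescence (Ex/Em 480/540) was read kinetically for 3 min at 1 s intervals.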

[4] = p53 small molecule agonists, cell-based qHTS assay with human liver microsomes (AID 1963577);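 note: p53 response element beta-lactamase reporter cells with liver microsomes plus NADPH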
How it was run: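 Reporter activation was measured by LiveBLAzer fluorescence intensity in p53RE-bla cells, which had been exposed to compounds for 16 h at 37 C alongside 0.5 mg/mL human liver microsomes and 0.5 mg/mL NADPH (final concentrations).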

[5] = p53 small molecule agonists, cell-based qHTS assay with rat liver microsomes (AID 1963578)
How it was run: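 Compound in DMSO added to p53RE-bla cells 5 h post-plating; rat microsomes/NADPH 0.5 mg/mL final; 16 h, 37 C; LiveBLAzer 2 h RT.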

[6] = p53 small molecule agonists, cell-based qHTS assay with human liver microsomes: qHTS cell viability counter screen (AID 1963579); note: nearly all actives have a fitted effect of over 45% in size
How it was run: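 HLM-supplemented (0.5 mg/mL final) and NADPH-supplemented (0.5 mg/mL final) p53RE-bla cultures, 4,000 cells per well, were dosed with compounds in DMSO for 16 h at 37 C; luminescent ATP detection (CellTiter-Glo, 30 min, room temperature) quantified surviving cells.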

[7] = p53 small molecule agonists, cell-based qHTS assay: qHTS cell viability counter screen (AID 1963581); note: nearly all actives have a fitted effect of over 45% in size
How it was run: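 p53RE-bla HCT-116 cells were exposed to compounds for 16 h at 37 C; after the beta-lactamase FRET read in the same wells, CellTiter-Glo was added and luminescence (intracellular ATP) read after 30 min at room temperature.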

[8] = p53 small molecule agonists, cell-based qHTS assay (AID 1963582; active = well fitted activation curve with a large enough effect in the signal ratio in the repeat runs, not every such curve was filed as active; the % refers to the signal ratio)
How it was run: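 p53RE-bla beta-lactamase reporter cells rested 5 h at 37 C/5% CO2, then received compounds in DMSO by pin transfer and were incubated 16 h at 37 C. LiveBLAzer B/G FRET substrate was loaded for 2 h at room temperature before fluorescence reading.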

[9] = biological target: 5-hydroxytryptamine receptor 2A (Homo sapiens) (UniProt P28223); test: 5-hydroxytryptamine receptor 2A (HTR2A) small molecule antagonists, cell-based qHTS assay (AID 1963586); note: nearly all actives have a fitted effect of over 45% in size; note: potency is the fitted concentration of half-maximal effect
Chain of 5-hydroxytryptamine receptor 2A (Homo sapiens) (P28223 whole entry, looked up): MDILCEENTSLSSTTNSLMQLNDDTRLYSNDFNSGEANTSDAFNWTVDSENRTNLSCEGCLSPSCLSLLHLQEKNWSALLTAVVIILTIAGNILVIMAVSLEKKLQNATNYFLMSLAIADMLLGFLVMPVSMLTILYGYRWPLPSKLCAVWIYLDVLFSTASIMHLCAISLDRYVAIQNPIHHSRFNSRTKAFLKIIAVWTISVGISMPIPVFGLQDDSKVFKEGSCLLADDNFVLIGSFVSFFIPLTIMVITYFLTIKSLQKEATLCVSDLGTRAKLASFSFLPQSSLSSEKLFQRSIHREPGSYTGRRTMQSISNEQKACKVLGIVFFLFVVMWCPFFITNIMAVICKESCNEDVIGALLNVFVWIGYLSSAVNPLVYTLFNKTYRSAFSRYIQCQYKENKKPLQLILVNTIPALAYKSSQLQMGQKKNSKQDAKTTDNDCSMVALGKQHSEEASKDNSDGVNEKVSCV
How it was run: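 Antagonist-mode intracellular calcium assay: DOI (4 nM) added after 5 min compound pre-incubation at room temperature to dye-loaded HTR2A-CHO cells. Fluorescence followed for 3 min, sampled every second.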

[10] = biological target: 5-hydroxytryptamine receptor 2A (Homo sapiens) (UniProt P28223); test: 5-hydroxytryptamine receptor 2A (HTR2A) small molecule agonists, cell-based qHTS assay (AID 1963587); note: nearly all actives have a fitted effect of over 30% in size; note: potency is the fitted concentration of half-maximal effect
How it was run: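 CHO cells stably expressing human HTR2A, plated 18 h, loaded with calcium dye 1 h at 37 C. Agonist mode: compounds added and intracellular calcium fluorescence recorded kinetically for 2 min at 1 sec intervals.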

[11] = biological target: Muscarinic acetylcholine receptor M1 (Homo sapiens) (UniProt P11229); test: Cholinergic receptor muscarinic 1 (CHRM1) small molecule agonists, cell-based qHTS assay (AID 1963589); note: nearly all actives have a fitted effect of over 35% in size
Chain of Muscarinic acetylcholine receptor M1 (Homo sapiens) (P11229 whole entry, looked up): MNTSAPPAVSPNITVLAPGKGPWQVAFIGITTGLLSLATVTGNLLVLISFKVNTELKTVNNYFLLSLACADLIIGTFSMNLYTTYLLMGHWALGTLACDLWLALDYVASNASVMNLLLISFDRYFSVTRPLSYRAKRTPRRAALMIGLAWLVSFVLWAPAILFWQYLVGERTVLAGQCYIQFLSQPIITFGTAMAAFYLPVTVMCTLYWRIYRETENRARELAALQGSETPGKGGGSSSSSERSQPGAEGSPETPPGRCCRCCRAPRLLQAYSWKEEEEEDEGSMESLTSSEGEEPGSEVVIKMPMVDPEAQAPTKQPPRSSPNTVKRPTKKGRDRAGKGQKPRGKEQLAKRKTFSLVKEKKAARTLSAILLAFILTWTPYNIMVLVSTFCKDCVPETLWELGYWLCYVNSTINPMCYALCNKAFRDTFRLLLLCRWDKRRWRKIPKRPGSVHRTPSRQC
How it was run: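 CHO cells stably expressing human CHRM1, seeded 18 h at 37 C/5% CO2, dye-loaded 1 h at 37 C, then given compound in agonist mode; intracellular calcium fluorescence read kinetically at 1 s intervals. Fifteen concentrations, three independent runs.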

[12] = cAMP Responsive Elements (CRE) small molecule agonists, cell-based qHTS assay (AID 1963590)
How it was run: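 CRE-bla HEK 293T cells in DMEM with 10% dialyzed FBS, NEAA, pyruvate and 25 mM HEPES were plated 18 h at 37 C/5% CO2, then exposed to compounds in DMSO for 3 h before LiveBLAzer B/G FRET substrate addition.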

[13] = cAMP Responsive Elements (CRE) small molecule antagonists, cell-based qHTS assay (AID 1963591; active = well fitted inhibition curve with a large enough effect in the signal ratio in the repeat runs, not every such curve was filed as active; the % refers to the signal ratio)
How it was run: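 CRE-bla HEK293T cells were plated 18 h at 37 °C/5% CO2, pinned with compound in DMSO, then stimulated with NKH477 at 0.25 uM final for 3 h. LiveBLAzer B/G FRET substrate was added and plates incubated 2 h at room temperature.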

[14] = biological target: Beta-2 adrenergic receptor (Homo sapiens) (UniProt P07550); test: Adrenergic beta2 receptor (ADRB2) small molecule agonists, cell-based qHTS assay (AID 1963593);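 note: CHO cells stably overexpressing human ADRB2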
Chain of Beta-2 adrenergic receptor (Homo sapiens) (P07550 whole entry, looked up): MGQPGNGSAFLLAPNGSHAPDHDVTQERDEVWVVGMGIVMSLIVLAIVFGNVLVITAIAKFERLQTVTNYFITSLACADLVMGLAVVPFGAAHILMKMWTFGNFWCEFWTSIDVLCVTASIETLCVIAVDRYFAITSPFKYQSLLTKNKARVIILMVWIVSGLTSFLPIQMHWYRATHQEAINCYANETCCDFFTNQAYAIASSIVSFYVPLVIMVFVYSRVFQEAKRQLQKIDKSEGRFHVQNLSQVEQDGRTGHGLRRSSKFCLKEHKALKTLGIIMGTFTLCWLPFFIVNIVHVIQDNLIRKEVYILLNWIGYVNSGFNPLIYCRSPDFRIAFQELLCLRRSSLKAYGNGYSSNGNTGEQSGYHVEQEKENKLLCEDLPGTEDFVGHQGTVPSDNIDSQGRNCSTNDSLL
How it was run: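 CHO cells stably over-expressing ADRB2 were plated overnight at 37C, then dosed with compounds plus a stimulation mix containing 100uM IBMX and 25uM Ro-20-1724 for 0.5hr at room temperature. cAMP was measured by HTRF competition, 1hr.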

[15] = biological target: D(2) dopamine receptor (Homo sapiens) (UniProt P14416); test: Dopamine D2 receptor (DRD2) small molecule agonists, cell-based qHTS assay (AID 1963594); note: nearly all actives have a fitted effect of over 35% in size; note: potency is the fitted concentration of half-maximal effect
Chain of D(2) dopamine receptor (Homo sapiens) (P14416 whole entry, looked up): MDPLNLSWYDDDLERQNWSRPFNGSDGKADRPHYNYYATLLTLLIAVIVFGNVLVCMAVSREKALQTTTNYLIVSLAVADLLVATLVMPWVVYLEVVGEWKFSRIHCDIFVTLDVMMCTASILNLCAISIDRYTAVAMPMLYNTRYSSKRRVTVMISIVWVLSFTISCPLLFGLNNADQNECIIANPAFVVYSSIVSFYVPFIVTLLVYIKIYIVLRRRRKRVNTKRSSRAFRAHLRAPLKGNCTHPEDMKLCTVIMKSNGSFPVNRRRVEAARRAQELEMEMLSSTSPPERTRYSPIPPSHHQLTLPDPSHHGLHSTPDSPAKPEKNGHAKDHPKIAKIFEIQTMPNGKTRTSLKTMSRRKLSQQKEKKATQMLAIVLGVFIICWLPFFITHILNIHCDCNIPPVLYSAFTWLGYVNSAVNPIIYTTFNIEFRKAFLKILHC
How it was run: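 HEK293 cells stably expressing human DRD2, pre-treated with PDE inhibitor Ro20-1724 (0.1 mM final) and compound 10 min at room temperature, then stimulated with NKH477 (200nM […]) for 30 min. cAMP read by HTRF (665/620 nm).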

[16] = biological target: D(2) dopamine receptor (Homo sapiens) (UniProt P14416); test: Dopamine D2 receptor (DRD2) small molecule antagonists, cell-based qHTS assay (AID 1963595; active = well fitted inhibition curve with a large enough effect in the signal ratio in the repeat runs, with a control signal flat; the % refers to the signal ratio)
How it was run: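 Human DRD2 antagonist qHTS measuring cAMP by HTRF. The cells are exposed to compound for 10 min, then to NKH477 (200 nM) and quinpirole (12 nM) for 30 min at RT, with Ro20-1724 (0.1 mM) present throughout.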

[17] = biological target: Gonadotropin-releasing hormone receptor (Homo sapiens) (UniProt P30968); test: Human gonadotropin-releasing hormone receptor (GnRHR) small molecule agonists, calcium flux assay in GnRHR-HEK293 cells (AID 1920063); note: nearly all actives have a fitted effect of over 35% in size
Chain of Gonadotropin-releasing hormone receptor (Homo sapiens) (P30968 whole entry, looked up): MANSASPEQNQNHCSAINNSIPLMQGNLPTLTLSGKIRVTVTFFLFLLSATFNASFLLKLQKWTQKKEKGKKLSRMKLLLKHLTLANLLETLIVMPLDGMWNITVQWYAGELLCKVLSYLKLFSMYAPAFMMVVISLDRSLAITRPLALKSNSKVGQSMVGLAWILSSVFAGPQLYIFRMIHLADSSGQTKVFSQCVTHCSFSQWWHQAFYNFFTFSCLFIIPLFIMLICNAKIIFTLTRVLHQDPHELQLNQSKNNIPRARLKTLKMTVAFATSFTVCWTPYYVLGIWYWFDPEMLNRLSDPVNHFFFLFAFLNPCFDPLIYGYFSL
How it was run: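 HEK293 cells stably expressing human GnRHR were plated 18 h at 37 °C, loaded with calcium dye 1 h at 37 °C, then given compound in agonist mode; fluorescence (Ex/Em 480/540) read kinetically for 3 min at 1 s intervals.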

[18] = p53 small molecule agonists, cell-based qHTS assay with rat liver microsomes: qHTS cell viability counter screen (AID 1963580); note: nearly all actives have a fitted effect of over 45% in size
How it was run: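 p53RE-bla HCT-116 cells were exposed 16 h at 37 C to compounds with rat liver microsomes (0.5 mg/mL) and NADPH (0.5 mg/mL). Viability was measured in the same wells as ATP content by CellTiter-Glo luminescence.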

[19] = biological target: Muscarinic acetylcholine receptor M1 (Homo sapiens) (UniProt P11229); test: Cholinergic receptor muscarinic 1 (CHRM1) small molecule antagonists, cell-based qHTS assay (AID 1963588); note: nearly all actives have a fitted effect of over 40% in size
How it was run: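 CHRM1-CHO calcium-flux assay, antagonist mode. Cells were seeded 18 h, dye-loaded 1 h at 37 C and given compound for 5 min at RT, then acetylcholine was added at 50nM. FDSS fluorescence was read 3 min; 15 concentrations, three runs.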

[20] = biological target: Beta-2 adrenergic receptor (Homo sapiens) (UniProt P07550); test: Adrenergic beta2 receptor (ADRB2) small molecule antagonists, cell-based qHTS assay (AID 1963592); note: series mostly up to about 92 µM; nearly all actives have a fitted effect of over 50% in size
How it was run: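 Cells (CHO, stable ADRB2 overexpression) incubated 18-20hr at 37C; compounds added from DMSO; agonist mix (1nM isoproterenol, 100uM IBMX, 25uM Ro-20-1724) added; 0.5hr RT; d2-cAMP and anti-cAMP-cryptate added; 1hr RT; 665/615 nm read.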
% is set by controls: 0 for no effect and ±100 for the full control effect.

CCOc1ccccc1C(N)=O
inactive and 33.5 µM (active): Potency [1]
inactive: Potency [2] | Potency [3] | Potency [4] | Potency [5] | Potency [6] | Potency [7] | Potency [8] | Potency [9] | Potency [10] | Potency [11] | Potency [12] | Potency [13] | Potency [14] | Potency [15] | Potency [16]

CC(C=O)Cc1ccc(C(C)(C)C)cc1 (centres undefined)
inactive: Potency [17] | Potency [2] | Potency [3] | Potency [4] | Potency [5] | Potency [6] | Potency [18] | Potency [7] | Potency [8] | Potency [9] | Potency [10] | Potency [19] | Potency [11] | Potency [12] | Potency [13] | Potency [20] | Potency [14] | Potency [15] | Potency [16]

CCCCCCCCCCCCCCCCCC(=O)OCC(CC)CCCC (centres undefined)
inactive: Potency [1] | Potency [17] | Potency [2] | Potency [4] | Potency [5] | Potency [6] | Potency [7] | Potency [8] | Potency [9] | Potency [10] | Potency [19] | Potency [12] | Potency [13] | Potency [20] | Potency [15] | Potency [16]

C1=COCCC1
inactive: Potency [1] | Potency [17] | Potency [3] | Potency [4] | Potency [5] | Potency [6] | Potency [18] | Potency [7] | Potency [8] | Potency [9] | Potency [10] | Potency [19] | Potency [11] | Potency [12] | Potency [13] | Potency [20] | Potency [14] | Potency [15] | Potency [16]

CCO[Si](CCCN=C=O)(OCC)OCC
inactive: Potency [17] | Potency [2] | Potency [3] | Potency [4] | Potency [5] | Potency [6] | Potency [18] | Potency [7] | Potency [8] | Potency [10] | Potency [19] | Potency [11] | Potency [12] | Potency [13] | Potency [20] | Potency [15] | Potency [16]

CCN(CC)C(=O)C1CN2CCc3cc(OC)c(OC)cc3C2CC1OC(C)=O (centres undefined)
inactive: Potency [1] | Potency [17] | Potency [3] | Potency [4] | Potency [6] | Potency [18] | Potency [7] | Potency [8] | Potency [9] | Potency [10] | Potency [19] | Potency [12] | Potency [13] | Potency [20] | Potency [14] | Potency [15]

O=C1NC(=O)[C@@]2(CCOc3ccc(F)cc32)N1
active: Potency [9] 818 nM | Potency [10] 3.01 µM | Potency [15] 110 nM
inactive: Potency [17] | Potency [2] | Potency [3] | Potency [4] | Potency [5] | Potency [6] | Potency [18] | Potency [7] | Potency [8] | Potency [19] | Potency [11] | Potency [12] | Potency [13] | Potency [20] | Potency [16]

CC(O)CCCCn1c(=O)c2c(ncn2C)n(C)c1=O (centres undefined)
inactive: Potency [1] | Potency [2] | Potency [3] | Potency [4] | Potency [5] | Potency [6] | Potency [18] | Potency [7] | Potency [8] | Potency [9] | Potency [10] | Potency [12] | Potency [13] | Potency [20] | Potency [14] | Potency [15] | Potency [16]

C=C(C)[C@@H]1CCC2=CC(=O)C[C@@H](C)[C@]2(C)C1
inactive: Potency [1] | Potency [17] | Potency [2] | Potency [4] | Potency [5] | Potency [18] | Potency [7] | Potency [9] | Potency [10] | Potency [19] | Potency [11] | Potency [12] | Potency [13] | Potency [20] | Potency [14] | Potency [15] | Potency [16]

Cc1cc(C)c(N)c(Cl)c1
inactive: Potency [17] | Potency [3] | Potency [4] | Potency [5] | Potency [6] | Potency [18] | Potency [7] | Potency [8] | Potency [9] | Potency [10] | Potency [19] | Potency [11] | Potency [12] | Potency [13] | Potency [20] | Potency [15] | Potency [16]

Nc1cc(C(Cl)=C(Cl)Cl)c(S(N)(=O)=O)cc1S(N)(=O)=O
inactive: Potency [1] | Potency [2] | Potency [3] | Potency [4] | Potency [6] | Potency [7] | Potency [8] | Potency [9] | Potency [10] | Potency [19] | Potency [11] | Potency [12] | Potency [13] | Potency [20] | Potency [15] | Potency [16]

CC(C)(c1cc(Br)c(OCC(Br)CBr)c(Br)c1)c1cc(Br)c(OCC(Br)CBr)c(Br)c1 (centres undefined)
inactive: Potency [1] | Potency [17] | Potency [3] | Potency [4] | Potency [5] | Potency [6] | Potency [18] | Potency [7] | Potency [9] | Potency [10] | Potency [19] | Potency [11] | Potency [12] | Potency [13] | Potency [20] | Potency [14] | Potency [15] | Potency [16]

CCn1cc(C(=O)O)c(=O)c2cc3c(cc21)OCO3
inactive: activity, positive = activation [1] -1.35% [at 19 µM] | Potency [17] | Potency [3] | Potency [4] | Potency [5] | Potency [6] | Potency [18] | Potency [7] | Potency [8] | Potency [9] | Potency [10] | Potency [19] | Potency [11] | activity change, negative = inhibition [13] -7.86% [at 18.9 µM] | Potency [20] | Potency [14] | Potency [15] | Potency [16]

CNCCO
inactive: Potency [17] | Potency [2] | Potency [3] | Potency [4] | Potency [5] | Potency [6] | Potency [18] | Potency [7] | Potency [8] | Potency [9] | Potency [11] | Potency [12] | Potency [13] | Potency [20] | Potency [16]
